# Screens deposited in PubChem BioAssay by several laboratories.
# zVAD death inh: L929 zVAD cell death inhibition; viability rescue, % at 10 µM; actives 0.38% (n = 220,000); L929 zVAD necroptosis rescue, ATP luminescence, 24 h; with zVAD 60 µM; AID 1377;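 active means activation, scaled between plate controls, above about 75%, limit read from the data; inactive means activation under that limit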;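 further: 0% = zVAD with DMSO and 100% = DMSO alone without zVAD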
# TNF necrop inh: inhibitors of TNF-alpha induced necroptosis in Jurkat FADD-/- cells. Jurkat FADD-/- TNF necroptosis rescue, ATP luminescence, 24 h; 0 = TNF only, 100 = no-TNF cells. activation (protection from cell death), % at 10 µM. actives 0.068% (n = 220,000). AID 463075;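 active means activation, meaning protection from cell death, of at least 50% relative to plate controls; inactive means activation below 50%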;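 further: necroptosis triggered by 40 ng/mL TNF-alpha added together with compound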
# Calb FLC: affects C. albicans growth with fluconazole; growth inhibition, % (no concentration beside the values); actives 0.57% (n = 300,000); AID 1979; C. albicans CaCi-2 (fluconazole-resistant clinical isolate) + fluconazole, Alamar Blue growth, 48 h;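 active means growth inhibition above about 58% in most replicates, limit read from the data, passing the limit was not always enough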;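 further: all wells also contain fluconazole at 8 µg/ml as a sub-toxic cotreatment; 0% = median of DMSO wells and 100% = median of geldanamycin control wells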
# HIF act: HIF pathway transcriptional activation. U2OS HRE-luciferase reporter, luminescence; normalized: DMSO 0%, desferrioxamine 100%. actives 0.32% (n = 300,000). activation, % at 7.5 µM (by protocol). AID 1910;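 active means mean activation of at least 10% of the iron chelator positive control signal, with at least half of replicates also reaching 10%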
# zVAD necrop conf: confirmed blocker of zVAD induced death in L929 cells; shares compounds with zVAD death inh; L929 zVAD-induced necroptosis rescue, ATP luminescence, 24 h; activation (protection from necroptosis), % at 10 µM; actives 16% (n = 760);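 active means mean protection from necroptosis of at least 50% over duplicate tests; inactive means mean protection below 50%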;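 further: 0% = cells with zVAD alone and 100% = vehicle cells without zVAD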
# The depositor's hits bear a star; ? = inconclusive; / = no result shown. An excerpt weighted towards active compounds, which were near 1.1% of everything screened.
SMILES,zVAD death inh,TNF necrop inh,Calb FLC,HIF act,zVAD necrop conf
Oc1[nH]c2ccccc2c1/C=N/c1nccs1,75.9*,-3.7,-4.9,1.5,34.8
COc1ccccc1Oc1ccc(NC(=O)Cc2ccccc2)cc1,/,/,6.2,1.0,/
Cc1ccc(C(=O)Nc2cccc(C(F)(F)F)c2)cc1Nc1cnccn1,81.9*,-0.1,-14.9,0.3,70.3*
O=C(CSc1nnc(NC2CCCCC2)s1)Nc1ccc2c(c1)C(=O)c1ccccc1C2=O,80.2*,11.5,8.6,1.0,89.7*
O=C(c1ccco1)N1CCN(C(=O)c2ccc(COc3ccc(Cl)cc3Cl)o2)CC1,86.4*,-10.7,19.5,-0.2,34.8
CC(C)Oc1ccc(C(CCN)C2CCCCC2)cc1 (centres undefined),/,/,3.0,-2.3,/
CCc1noc(C)c1C(=O)Nc1cccc(S(=O)(=O)N(C)c2ccccc2)c1,/,/,0.4,3.0,/
CC(=O)c1sc(NC(=O)c2ccc(C(C)(C)C)cc2)nc1C,75.5*,3.0,-3.6,1.2,1.1
COc1cccc(C2(O)CCN(CC(=O)NCC3CC3)CC2)c1,0.8,0.1,-15.6,-0.5,/
Clc1ncc(CSc2ccccc2)s1,90.6*,17.9,0.3,0.4,49.9
COCC(=O)n1nc(-c2ccccc2)nc1NCc1cccs1,81.6*,3.1,/,/,17.6
O=c1[nH]c(Cc2cccc(C(F)(F)F)c2)nc2ccccc12,/,/,3.8,-1.0,/
CCOc1ccc(S(=O)(=O)N2CCC(C(=O)NCc3ccccn3)CC2)cc1C,/,/,-1.2,0.3,/
CN(C)C=Nc1ncc2c3ccccc3n(CCN(C)C)c2c1C#N,90.8*,1.0,-4.9,0.7,38.7
CC1=CC(=O)C(C(C)C)=C/C1=N\OC(=O)c1cccc2nc(C)oc12,87.4*,-1.8,36.7,-1.3,3.6
O=C(c1ccco1)N1CCN(C(=O)c2ccc(COc3ccc4c(c3)CCC4)o2)CC1,83.1*,-0.9,-0.2,-28.4,33.8
Cc1c(C(=O)N(C)C)sc2nc(-c3ccccn3)[nH]c(=O)c12,-0.9,-1.7,-5.1,0.3,/
Cc1ccccc1OCCC(=O)OCC(=O)NCCNC(=O)COC(=O)CCOc1ccccc1C,/,/,-1.5,-23.5,/
CC(C)C(=O)n1nc(-c2cccnc2)nc1NCc1ccc(F)cc1,30.2,3.3,3.2,-0.4,/
O=C(C1=C[C@@H](C2CCCCC2)C[C@@H](OCCCCO)O1)N1CCN(Cc2ccc3c(c2)OCO3)CC1,0.1,0.4,9.5,-1.8,/
NC(=O)NC(=O)C(Nc1ccc(N2CCCCC2)cc1)c1ccccc1 (centres undefined),/,/,-3.4,0.3,/
O=C(NNC(=O)C1CCCO1)c1ccccc1Cl (centres undefined),0.1,-1.4,-8.0,-0.2,/
CSc1ccc(C2N=C(c3ccccc3)NO2)cc1 (centres undefined),/,/,0.1,1.1,/
Cc1[nH]n(-c2ccccc2)c(=O)c1/C=N/N(c1ccccc1)c1ccccc1,3.2,0.2,-14.2,0.3,/
O=C(Nc1ccc(Cl)c(Cl)c1)N1N=CCC1c1ccccc1 (centres undefined),79.5*,96.6*,46.9,-0.5,11.4
SMILES,zVAD death inh,TNF necrop inh,Calb FLC,HIF act,zVAD necrop conf
O=C(/C=C/c1ccccc1)NC(=S)Nc1ccccc1O,/,/,19.3,3.7,/
CC(=O)Nc1cccc(-c2csc(Nc3ncccn3)n2)c1,79.8*,6.1,-6.2,1.4,4.6
Cc1cc(C)nc(SCC(=O)c2c(N)n(C)c(=O)n(C)c2=O)n1,75.6*,-2.6,-22.5,0.3,-0.3
CC(C)OC(=O)c1cccc(C(=O)Nc2cccc(NC(=O)c3cccc(C(=O)OC(C)C)n3)n2)n1,1.6,-4.2,?,-0.2,/
O=C(CCl)Nc1cc(SCC(O)CO)cc([N+](=O)[O-])c1 (centres undefined),80.5*,-12.2,0.9,-6.4,77.4*
Oc1ccc(-c2csc(Nc3ncccn3)n2)cc1O,79.2*,22.4,-10.7,1.8,60.2*
O=C(Nc1ccc(N2CCN(C(=O)c3ccco3)CC2)cc1)C(c1ccccc1)c1ccccc1,75.8*,2.0,20.1,-0.3,20.8
CCOC(=O)c1ccc2[nH]c3c(c2c1)CCCC3O (centres undefined),76.4*,6.6,27.8,2.8,41.1
O=[N+]([O-])c1ccc(S(=O)(=O)Nc2nc(-c3ccccc3)cs2)cc1,/,/,26.6,-1.0,/
NC(=NC(=O)c1ccc(Cl)cc1)N1N=CCC1c1ccccc1 (centres undefined),1.2,0.2,41.4,-0.9,/
O=C1CCCc2ccccc2N1Cc1cccc(F)c1,1.4,0.7,-6.8,-1.6,/
CS(=O)(=O)c1ccc2nc(NC(=O)Nc3ccc(Cl)c(Cl)c3)sc2c1,6.9,2.2,-16.2,0.6,/
COc1cc(/C=N\Nc2nc3ccccc3[nH]2)cc(OC)c1OC,81.2*,14.9,-0.1,0.4,48.1
O=C(CN1CCCCCC1)Nc1ccccc1OC(F)F,/,/,-2.5,0.0,/
CC(=O)Nc1cccc(/C(C)=N/Nc2nc3ccccc3s2)c1,77.8*,13.1,-28.9,3.3,10.6
CCOc1ccc(S(=O)(=O)N2CCCC(C(=O)NCc3cccnc3)C2)cc1Cl (centres undefined),/,/,-5.9,1.3,/
Cc1sc(NC(=O)Nc2ccccc2)c(C(N)=O)c1C,76.6*,0.6,3.7,3.6,0.9
CCN(CC)CCn1c2ccccc2c2cnc(N)c(C#N)c21,75.2*,-10.2,35.2,24.9*,70.0*
O=C(OCC(=O)N1CCCC1=O)c1ccc(Cl)cc1[N+](=O)[O-],/,/,-4.1,0.0,/
COc1cc(NC(=O)c2cccnc2Sc2ccc(Cl)cc2)cc(OC)c1OC,76.9*,3.5,-6.9,-0.5,41.7
Clc1ccc(OCCN2CCCCC2)cc1Cl,0.4,2.0,0.0,0.1,/
Cc1ccc(NC(=O)COC(=O)c2ccc(=O)n(Cc3ccccc3)n2)cc1F,/,/,-4.5,0.7,/
CCCC(=O)n1nc(-c2cccnc2)nc1NCc1ccc(OC)cc1,79.6*,2.5,3.0,-0.2,0.2
CCc1ccc(NC(=O)CSc2nc3n[nH]c(C)c3c(=N)n2-c2cccc(OC)c2)cc1,91.5*,-15.0,-8.2,0.1,56.4*
COc1ccc(-c2nc(N3CCOCC3)nc3n[nH]c(N)c23)cc1,75.4*,-5.7,4.9,0.3,42.6
O=C(Nc1ccc(F)cc1)Nc1ccc(Cl)cn1,75.8*,12.7,-20.5,1.6,23.5
N#CCCn1cc(C(=O)Nc2cccc(C(=O)O)c2)c(-c2ccc(Cl)cc2)n1,/,/,-9.1,0.3,/
CC(C)Nc1nnc(SCC(=O)Nc2ccc3c(c2)C(=O)c2ccccc2C3=O)s1,80.7*,1.6,16.2,1.4,44.7
O=C(CSc1nnnn1-c1ccc(O)cc1)Nc1cccc(S(=O)(=O)N2CCCC2)c1,88.0*,2.3,-16.9,0.2,89.2*
